Compound activity from PubChem BioAssay.
Sa ugtP lethal = kills S. aureus RN4220 lacking UgtP; hit rate 0.54% among 330,000; AID 1259309; S. aureus RN4220 ugtP deletion, OD600 growth, 16 h; growth inhibition, % (concentration not given with the values); in the data active = growth inhibition above about 68%
SSB-PriA inh = blocks PriA binding to SSB C-terminal tail; AlphaScreen SSBct-PriA binding, biotinylated peptide; inhibition, % at 33 µM; hit rate 0.6% among 430,000; AID 1272365; in the data active = inhibition mostly above about 37%, no sharp cut-off; inactive = mostly below about 20%
Mtb hypoxia inh = reduces hypoxia-regulated biosensor signal in M. tuberculosis; fluorescence inhibition, % (test concentration not listed); hit rate 0.1% among 300,000; M. tuberculosis hypoxia-regulated fluorescent reporter, fluorescence; in the data active = fluorescence inhibition mostly above about 23%, no sharp cut-off; inactive = mostly below about 17%
Sa RN4220 lethal = kills Staphylococcus aureus RN4220; S. aureus RN4220 growth, OD600, 16 h; hit rate 0.33% among 330,000; inhibition, % (test concentration not listed); in the data active = inhibition above about 85%
CCHF vOTU inh-1 = blocks the CCHF virus ovarian tumor domain protease; CCHFV vOTU protease, Pep-AMC fluorescence; AID 651958; hit rate 0.55% among 370,000; inhibition, % at 11.5 µM
CCHF vOTU inh-2 = CCHFV vOTU protease inhibition, confirmation. shares compounds with CCHF vOTU inh-1. Recombinant CCHFV vOTU, Pep-AMC fluorescence. inhibition, % at 11.5 µM. hit rate 17% among 1,900. AID 686976
Numbers stand for hits; – = inactive; · = no result shown; ! = not active in a repeat. Most compounds without a hit are left out; they make up all but 1.4% or so of the library. Cut-off read from the data, not from the text of the source, unless noted: active = inhibition above about 30%; inactive = the rest.

SMILES | Sa ugtP lethal | SSB-PriA inh | Mtb hypoxia inh | Sa RN4220 lethal | CCHF vOTU inh-1 | CCHF vOTU inh-2
CCOc1ccc(NN=C(C(=O)OC)C(=O)OC)c([N+](=O)[O-])c1 | – | – | – | – | – | ·
CCc1cccc(OCC(=O)Nc2ccc(C(=O)O)cc2NC(=O)COc2cccc(CC)c2)c1 | – | – | – | – | 33 | –
C=CCc1cc(/C=C2/NC(=O)N(CC)C2=O)cc(OCC)c1OCc1ccc(C(=O)O)cc1 | – | – | – | – | – | ·
CC(C)Oc1ccc(C(=O)N2CCN(CCn3ccnc3)CC2)cc1 | · | – | · | · | · | ·
COc1cccc(/C=N/Nc2nnc(C)n2N)c1OCc1ccccc1Cl | · | · | · | · | 75 | –
O=C(CON=Cc1ccc(OC(F)F)cc1)NC1CCCCC1 | – | – | – | – | · | ·
CCCCCCCCN1C(=O)[C@@H](CC(=O)NCc2ccc(OC)c(OC)c2)C[C@@]2(C(=O)OC)C1=C[C@H](C(C)C)O[C@@H]2C1CC1 | · | · | · | · | 38 | –
Cc1ccccc1NC(=O)Cc1nc(COC(=O)c2cc([N+](=O)[O-])ccc2NCCO)cs1 | – | – | – | – | 30.2 | –
O=[N+]([O-])c1cc([N+](=O)[O-])c2nonc2c1Nc1ccc(O)cc1 | – | – | – | – | 64 | –
Cc1c(C=O)c(=O)n(-c2ccccc2)n1-c1ccccc1 | – | – | – | – | 32 | –
O=C(O)c1ccccc1NS(=O)(=O)c1ccc(NNC(=S)Nc2ccc(OC(F)F)cc2)c([N+](=O)[O-])c1 | – | – | – | – | 70 | 65
COC(=O)c1ccc(NC(=O)c2ccc(S(=O)(=O)Nc3ccc4c(c3)OCO4)o2)cc1 | · | – | · | · | · | ·
O=C(C1c2ccccc2Oc2ccccc21)N1CCc2ncncc2C1 | · | – | · | · | · | ·
CN(C)c1ccc(N/C=C/C(=O)c2ccccc2)cc1 | – | – | – | – | 60 | –
C=CCNc1nc(C(=O)OCC(=O)c2cccc(Br)c2)cs1 | – | – | – | – | – | ·
CCCCCCCCN1C(=O)[C@@H](CC(=O)N2CCN(C(=O)c3ccco3)CC2)C[C@@]2(C(=O)OC)C1=C[C@H](C(C)C)O[C@@H]2C1CC1 | · | · | · | · | 32 | –
Oc1nc(Nc2ccc3c(c2)OCO3)sc1C=C1C=Nc2ccccc21 | · | – | · | · | · | ·
CN(C)c1ccc(N=Cc2cccn2C)cc1 | · | – | · | · | 42 | –
O=C(Nc1c(-c2ccc3c(c2)OCO3)[nH][nH]c1=O)c1ccccc1 | · | · | · | · | 42 | –
Cc1cc(Cl)ccc1NC(=O)CSc1cccc2cccnc12 | · | – | · | · | · | ·
CC1(C)C=C2C(=NN(c3ccccc3)C(N)=C2C#N)CO1 | · | – | · | · | 50.0 | 100.3
Cn1c(=O)c2c(ncn2CC(=O)OCC(=O)c2ccc(Br)cc2)n(C)c1=O | · | · | · | · | 32 | –
C=CCc1cccc(/C=N/c2ncccc2O)c1O | · | · | · | · | 59.0 | –
COC(=O)C1=C(c2ccc(OC(F)(F)F)cc2)C[C@@H]2CC[C@H]1N2C(=O)NCCOc1ccccc1 | · | – | · | · | 30 | –
CCCCn1c(NS(=O)(=O)c2ccc(Cl)cc2)c(S(=O)(=O)c2ccccc2)c2nc3ccccc3nc21 | · | – | · | · | · | ·
SMILES | Sa ugtP lethal | SSB-PriA inh | Mtb hypoxia inh | Sa RN4220 lethal | CCHF vOTU inh-1 | CCHF vOTU inh-2
COc1ccc(Cc2nccc3cc(OC)c(OC)cc23)cc1OC | – | – | – | – | 91.8 | 39.8
CCc1cccc(NC(=O)Cn2cccc(-c3nc(-c4ccc(OC)c(OC)c4)no3)c2=O)c1 | · | – | · | · | · | ·
Nn1cnnc1N/N=C/c1cccc(Cl)c1Cl | · | · | · | · | 61 | –
COc1ccc(/C=N/Nc2nnc(C)n2N)cc1OC | · | · | · | · | 91.2 | –
O=C(CNc1cccc2ccccc12)N/N=C/C(Br)=C/c1ccccc1 | · | · | · | · | 82 | –
CN1CCN(C(CNS(=O)(=O)c2ccc(-c3ccccc3)cc2)c2ccsc2)CC1 (centres undefined) | · | – | · | · | · | ·
O=C(Cn1cnc2ccccc2c1=O)NCCC(=O)Nc1ccc(F)cc1 | – | – | – | – | 55.9 | –
Cc1nnc(N/N=C/c2ccc(-c3ccc(Br)cc3)o2)n1N | · | · | · | · | 77 | –
Cc1ccc(C(=O)NCCn2cc(SCC(=O)N3CCOCC3)c3ccccc32)cc1 | – | – | – | – | – | ·
CCC(NC(=O)NCc1ccccc1)(C(F)(F)F)C(F)(F)F | – | – | – | – | – | ·
COc1cccc2cc(-c3cc(=O)oc4ccc(OC(=O)c5cccs5)cc34)oc12 | · | – | · | · | · | ·
Cc1cc(N2C(=O)C(O)=C(C(=O)c3cc4ccccc4o3)C2c2cccc(Br)c2)no1 (centres undefined) | 100 | – | – | 100 | 32 | –
COc1ccc2[nH]c3c(=O)n(N=C[C@H]4C(C)C=C(C)CC4C)c(=O)[nH]c3c2c1 (some centres undefined) | · | – | · | · | · | ·
CCN(CC)c1ccc(N=Cc2c(O)n(Cc3ccco3)c(=O)[nH]c2=O)cc1 | – | – | – | – | – | ·
O=[N+]([O-])c1ccccc1Nc1ccccc1[N+](=O)[O-] | – | – | – | – | – | ·
CN(C[C@H]1CCCO1)S(=O)(=O)c1ccc(C(=O)Nc2nnc(-c3ccc(F)cc3)o2)cc1 | · | – | · | · | · | ·
CNc1ccc2oc(C[C@H]3O[C@@]4(CC[C@H]3C)O[C@H]([C@H](C)C(=O)c3ccc[nH]3)[C@H](C)C[C@H]4C)nc2c1C(=O)O | · | – | · | · | 54 | –
Cc1ccc(S(=O)(=O)NC(=O)Cn2nnc(-c3ccccc3)c2COc2ccc3ccccc3c2)cc1 | · | · | · | · | 34 | –
c1ccc(-c2cc(NCCCn3ccnc3)n3ncc(-c4ccccc4)c3n2)cc1 | · | – | · | · | · | ·
O=C(NCCCn1ccnc1-c1ccccc1)C(=O)NCc1cccs1 | · | – | · | · | · | ·
COc1ccc(OC)c(-c2nnc3n2N=C(c2ccc(OC)c(OC4CCCC4)c2)CS3)c1 | – | – | – | – | 32 | –
CCN1C(=O)C(C)(C)COc2ccc(NC(=O)c3ccccc3Br)cc21 | · | – | · | · | · | ·
CCCn1c(=O)c(C(=O)Nc2ncccc2O)c(O)c2ccccc21 | – | – | – | – | – | ·
COc1ccc(C2CCCCN(C(=O)c3cc[nH]c(=O)c3)C2)cc1 (centres undefined) | · | – | · | · | · | ·
CCOC(=O)N=Nc1c(O)n(CC(=O)OC)c2ccccc12 | – | – | – | – | – | ·
SMILES | Sa ugtP lethal | SSB-PriA inh | Mtb hypoxia inh | Sa RN4220 lethal | CCHF vOTU inh-1 | CCHF vOTU inh-2
CN=C1c2cc3cc(OC)ccc3n2CCN1Cc1ccccc1 | – | – | – | – | 37 | –
O=S(=O)(NCCOc1ccccc1)c1cccs1 | · | – | · | · | · | ·
COc1cc(/C=C2/C(=O)N(c3ccc([N+](=O)[O-])cc3)N=C2N2CCOCC2)ccc1O | – | – | – | – | 115 | –
O=C(Nc1nc(-c2cccs2)c(C(=O)C(F)(F)F)s1)c1ccco1 | – | – | – | – | – | ·
O=C(Cc1cccs1)NCc1nn(CCN2CCCC2)c(=O)c2ccccc12 | · | – | · | · | · | ·
CC(=O)N1CCn2c3c(c(=O)c4cc(C)ccc42)CCC31 (centres undefined) | – | – | – | – | 101 | –
COc1cc(C(=O)O[C@H]2CC(C)=CC[C@@]3(C)CC[C@@](O)(C(C)C)[C@H]23)ccc1O | – | – | – | – | 38 | –
CCC(=O)NC(c1cccs1)c1cc([N+](=O)[O-])c2cccnc2c1OC (centres undefined) | · | · | · | · | 124 | –
O=C(CC1SC(=NN=Cc2ccco2)NC1=O)Nc1cccc(Cl)c1Cl (centres undefined) | – | – | – | – | · | ·
